An excerpt weighted towards active compounds, which were near 1.4% of everything screened.
LANA-H2A inh = blocks KSHV LANA binding to histone H2A/H2B; Q9QR71; cell-free LANA-H2A/H2B peptide, fluorescence polarization; inhibition, % (no concentration beside the values); 320,000 compounds, 0.6% hits; in the data active means inhibition mostly above about 10%, no sharp cut-off; inactive means mostly below about 6.7%
HDAC3 inhib = inhibitors of human histone deacetylase 3; recombinant HDAC3, fluorogenic peptide/trypsin coupled, fluorescence; inhibition, % at 8.3 µM; 320,000 compounds, 0.15% hits; AID 2718; in the data active means inhibition above about 26%, passing the limit was not always enough
Target sequence (O15379 whole entry, looked up): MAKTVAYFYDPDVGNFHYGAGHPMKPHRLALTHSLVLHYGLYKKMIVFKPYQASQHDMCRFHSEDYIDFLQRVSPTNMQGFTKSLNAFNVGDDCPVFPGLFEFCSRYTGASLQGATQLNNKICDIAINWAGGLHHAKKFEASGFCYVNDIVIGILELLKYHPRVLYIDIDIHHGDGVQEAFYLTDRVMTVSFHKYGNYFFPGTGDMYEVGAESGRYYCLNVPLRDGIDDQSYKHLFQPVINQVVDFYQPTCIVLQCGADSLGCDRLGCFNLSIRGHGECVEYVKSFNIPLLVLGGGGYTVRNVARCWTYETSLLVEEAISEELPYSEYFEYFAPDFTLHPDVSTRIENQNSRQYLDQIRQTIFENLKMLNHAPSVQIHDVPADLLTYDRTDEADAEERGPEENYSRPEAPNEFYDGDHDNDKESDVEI
APOBEC3A inh = human APOBEC3A DNA deaminase inhibition. P31941. recombinant A3A, FAM/TAMRA ssDNA deamination fluorescence. inhibition, % at 20 µM. 330,000 compounds, 0.41% hits. AID 493011;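 active means at least 40% inhibition at 20 µM here, with at most 30% in a related deaminase screen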
APOBEC3G inh = APOBEC3G (human) deaminase inhibition; recombinant A3G, ssDNA deamination FAM/TAMRA fluorescence; inhibition, % at 20 µM; AID 493012; 330,000 compounds, 0.28% hits;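 active means inhibition of at least 40% at 20 µM, with no more than 30% in the related APOBEC3A deaminase screen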
A3A conf = APOBEC3A (human) deaminase inhibition, confirmed | shares compounds with APOBEC3A inh | AID 493151 | inhibition, % at 20 µM | 1,400 compounds, 63% hits | recombinant A3A, ssDNA deaminase UDG fluorescence assay;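 active means inhibition reaching a set limit, 80% of the first screen's cutoff, at 20 µM in any replicate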
UDG ctr A3A = counter-screen for APOBEC3A inhibitors: UDG; shares compounds with APOBEC3A inh; UDG counterscreen, FAM/TAMRA uracil oligo fluorescence; inhibition, % at 20 µM; 1,000 tested, under 10 active; call rule not given here
APOBEC3G confirm = confirmation of human APOBEC3G DNA deaminase inhibitors; shares compounds with APOBEC3G inh; recombinant A3G ssDNA deaminase, UDG/FAM-TAMRA fluorescence; inhibition, % at 20 µM; 890 compounds, 72% hits; AID 493152;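 active means inhibition reaching a set limit in any replicate at 20 µM, the limit being 80% of the first screen's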
UDG A3G counter = counter-screen for APOBEC3G inhibitors: E. coli UDG. shares compounds with APOBEC3G inh. UDG counterscreen, FAM/TAMRA oligo fluorescence. inhibition, % at 20 µM. 710 tested, under 10 active. AID 504715;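 active means compounds giving 40% or more inhibition at 20 µM in any one of the three replicates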;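 further: inhibitors lower the FAM signal released by uracil excision and alkaline cleavage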
Hits are given with their value; n = inactive; x = not tested or not shown.

SMILES	LANA-H2A inh	HDAC3 inhib	APOBEC3A inh	APOBEC3G inh	APOBEC3G confirm	UDG A3G counter	others
O=C1C2CCCN2C(c2cccs2)N1c1ccccn1 (stereo unspecified)	n	n	n	88.9	n	n
COc1ccc(N=C2SCCCN2C)cc1	n	n	48.4	n	x	x	A3A conf=72.0;UDG ctr A3A=n
C/C(=N\NC(=O)c1ccccc1)c1c(O)n(Cc2ccccc2)c(=O)[nH]c1=O	n	n	n	n	x	x
CCC[N+]12CCC(CC1)C(=C(c1ccccc1)c1ccccc1)C2	n	n	n	n	x	x
Cn1cc(C(=O)N2CCOCC2)c2ccccc21	n	n	n	n	x	x
CCn1c(NN=O)nc2ccccc21	n	n	n	58.4	n	n
NC(N)=Nc1ccc2[nH]c3c(c2c1)C[C@@]1(O)[C@H]2Cc4ccc(O)c5c4[C@@]1(CCN2CC1CC1)[C@H]3O5	n	59.6	n	83.9	96.8	n
C/C(=N\Nc1cccc2ccccc12)c1c(O)n(Cc2ccccc2)c(=O)[nH]c1=O	n	n	n	41.5	n	n
Oc1ccc2c3c1O[C@H]1[C@@H](O)CC[C@@]4(O)[C@@H](C2)N(CC2CCC2)CC[C@]314	n	n	n	n	x	x
CCCC[N+]12CCC(CC1)C(=C(c1ccccc1)c1ccccc1)C2	n	n	97.4	n	x	x	A3A conf=71.0;UDG ctr A3A=n
C=C1C(O)(c2ccccc2)C2CC[N+]1(C)CC2 (stereo unspecified)	n	n	76.3	n	x	x	A3A conf=74.4;UDG ctr A3A=n
Nc1cc2nc3ccccc3nc2cc1N	n	n	n	48.4	25.2	n
C[C@]12CCC3C(CC[C@H]4C[C@@H](O)[C@H](O)C[C@]34C)C1CC[C@@H]2O (stereo partly specified)	n	n	n	n	x	x
CCOC(=O)c1cncn1[C@@H](C)c1ccccc1	n	n	n	n	x	x
CCOC(=O)C1(CCCc2ccccc2)CCN(C2CCC2)CC1	n	n	n	n	x	x
Cc1ccc(/C=C2/Sc3ccc(C(=O)N4CCC5(CC4)OCCO5)cc3NC2=O)cc1	n	n	n	n	x	x
COC(=O)C1=C(c2ccc(F)cc2F)C[C@@H]2CC[C@H]1N2C(=O)NC1Cc2ccccc2C1	n	n	n	n	x	x
COc1cc2c(cc1OC)-c1c3c(cc4c1[C@@H](C2)N(C)CC4)OCO3	n	n	n	45.5	n	x
Nc1c2c(nc3ccccc13)CCN(Cc1ccccc1)C2	n	n	n	n	x	x
COC(=O)C1=C(c2ccc(OC)c(OC)c2)C[C@@H]2CC[C@H]1N2C(=O)NC1CCCCC1	n	n	n	n	x	x

Assay outcomes from PubChem BioAssay.
